Experimental data: a collection of fitness landscapes (doi:10.1016/j.celrep.2020.107928)
The full ranking holds about 81,000 sequences; the median of “one-hybrid fitness for binding parS DNA” is about -0.17, and the highest 2% start at about 0.51. The entries come from a sample that favours the highest values as a whole.

B1: Caulobacter ParB omega fusion; a variant is named by its letters at X, in order, B8GW30 (parent)
chain: MESVVVGEPGMSEGRRGLGRGLSALLGEVDAAPAQAPGEQLGGSREAPIEILQRNPDQPRRTFREEDLEDLSNSIREKGVLQPILVRPSPDTAGEYQIVAGERAWRAAQRAGLKTVPIMVRELDDLAVLEIGIIENVQRADLNVLEEALSYKVLMEKFERTQENIAQTIGKSXSHVANXMRLLXLPDEVQSYLVSGELTAXHARAIAAAADPVALAKQIIEGGLSVRETEALARKAPNLSAGKSKGGRPPRVKDTDTQALESDLSSVLGLDVSIDHRGSTGTLTITYATLEQLDDLCNRLTRGI

Variants of: B1
Assay: one-hybrid fitness for binding parS DNA (scaled: cognate 1, non-cognate 0); higher = stronger binding
Settings: with parS DNA site
Summary of the method: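 On M9-minus-histidine containing 0.1 mM IPTG and 5 mM 3-AT, E. coli USO cells with a HIS3 reporter, site 19 bp from the promoter, grew 48 hours at 37°C to select Caulobacter ParB libraries randomised at four specificity codons. Plasmids from before and after were Illumina-sequenced, with three replicate libraries pooled and variants under 10 reads left out. Fitness is the log change in variant-to-wild-type read ratio, rescaled against cognate and non-cognate.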

NVPD and TDEP cannot be ordered by “one-hybrid fitness for binding parS DNA” value: no more than 0.2 for the first, no more than 0.2 for the second.

APNE and FINR cannot be ordered by “one-hybrid fitness for binding parS DNA” value: no more than 0.2 for the first, no more than 0.2 for the second.

PGNR and YRNV cannot be ordered by “one-hybrid fitness for binding parS DNA” value: no more than 0.2 for the first, no more than 0.2 for the second.

PVLC and WSCE cannot be ordered by “one-hybrid fitness for binding parS DNA” value: no more than 0.2 for the first, no more than 0.2 for the second.

Compared with QCQH, RTHS is higher in “one-hybrid fitness for binding parS DNA” value: no more than 0.2 for the first, 0.944 for the second.

RTHD and RTHH cannot be ordered by “one-hybrid fitness for binding parS DNA” value: no more than 0.2 for the first, no more than 0.2 for the second.

Compared with RYFQ, RYAM is higher in “one-hybrid fitness for binding parS DNA” value: no more than 0.2 for the first, 0.267 for the second.

Going from RYFK to RYFC, the “one-hybrid fitness for binding parS DNA” value rises from no more than 0.2 to 0.965.

Compared with RYAK, RYAC is higher in “one-hybrid fitness for binding parS DNA” value: no more than 0.2 for the first, 0.925 for the second.

PLPR and RDYC cannot be ordered by “one-hybrid fitness for binding parS DNA” value: no more than 0.2 for the first, no more than 0.2 for the second.

Compared with RDNC, RCYC is higher in “one-hybrid fitness for binding parS DNA” value: no more than 0.2 for the first, 1 for the second.

Going from RSNC to RCNC, the “one-hybrid fitness for binding parS DNA” value falls from 0.957 to 0.941.

Compared with RENC, RSNQ is lower in “one-hybrid fitness for binding parS DNA” value: 0.27 for the first, no more than 0.2 for the second.

Compared with RPNC, RSYC is higher in “one-hybrid fitness for binding parS DNA” value: no more than 0.2 for the first, 0.931 for the second.

First: RSYN
Second: RSYD
The “one-hybrid fitness for binding parS DNA” value of the first is higher: 0.406 for the first, no more than 0.2 for the second.

RPYC and KDHC cannot be ordered by “one-hybrid fitness for binding parS DNA” value: no more than 0.2 for the first, no more than 0.2 for the second.

ISLY and LALC cannot be ordered by “one-hybrid fitness for binding parS DNA” value: no more than 0.2 for the first, no more than 0.2 for the second.

LFYG and TPSE cannot be ordered by “one-hybrid fitness for binding parS DNA” value: no more than 0.2 for the first, no more than 0.2 for the second.

GIAA and MCGR cannot be ordered by “one-hybrid fitness for binding parS DNA” value: no more than 0.2 for the first, no more than 0.2 for the second.

Compared with RERC, RSDN is lower in “one-hybrid fitness for binding parS DNA” value: 0.334 for the first, 0.313 for the second.

Going from RCRC to REDC, the “one-hybrid fitness for binding parS DNA” value falls from 0.863 to no more than 0.2.

Going from RPRC to RSRC, the “one-hybrid fitness for binding parS DNA” value rises from no more than 0.2 to 0.932.

Compared with RPDC, RCDC is higher in “one-hybrid fitness for binding parS DNA” value: no more than 0.2 for the first, 0.877 for the second.

First: RSDC
Second: RDRC
The “one-hybrid fitness for binding parS DNA” value of the first is higher: 0.773 for the first, no more than 0.2 for the second.

Going from RSDD to RSRF, the “one-hybrid fitness for binding parS DNA” value rises from no more than 0.2 to 0.281.

AHPR and NQNV cannot be ordered by “one-hybrid fitness for binding parS DNA” value: no more than 0.2 for the first, no more than 0.2 for the second.

QPDY and SCMC cannot be ordered by “one-hybrid fitness for binding parS DNA” value: no more than 0.2 for the first, no more than 0.2 for the second.

LKGL and CAST cannot be ordered by “one-hybrid fitness for binding parS DNA” value: no more than 0.2 for the first, no more than 0.2 for the second.

INPC and ETLI cannot be ordered by “one-hybrid fitness for binding parS DNA” value: no more than 0.2 for the first, no more than 0.2 for the second.

FWGR and RHDH cannot be ordered by “one-hybrid fitness for binding parS DNA” value: no more than 0.2 for the first, no more than 0.2 for the second.

Going from RHDP to RHNS, the “one-hybrid fitness for binding parS DNA” value rises from no more than 0.2 to 0.864.

RHNH and RHND cannot be ordered by “one-hybrid fitness for binding parS DNA” value: no more than 0.2 for the first, no more than 0.2 for the second.

Compared with RHDS, SDHS is lower in “one-hybrid fitness for binding parS DNA” value: 0.967 for the first, no more than 0.2 for the second.

QQDM and MDNG cannot be ordered by “one-hybrid fitness for binding parS DNA” value: no more than 0.2 for the first, no more than 0.2 for the second.

EESV and LGER cannot be ordered by “one-hybrid fitness for binding parS DNA” value: no more than 0.2 for the first, no more than 0.2 for the second.

First: RQGL
Second: RETG
The “one-hybrid fitness for binding parS DNA” value of the first is lower: no more than 0.2 for the first, 0.249 for the second.

First: RLTD
Second: RCTG
The “one-hybrid fitness for binding parS DNA” value of the first is lower: no more than 0.2 for the first, 1.02 for the second.

RITP and RLTQ cannot be ordered by “one-hybrid fitness for binding parS DNA” value: no more than 0.2 for the first, no more than 0.2 for the second.

Compared with RRTM, RRTG is higher in “one-hybrid fitness for binding parS DNA” value: 0.351 for the first, 0.699 for the second.

First: RITD
Second: RITG
The “one-hybrid fitness for binding parS DNA” value of the first is lower: no more than 0.2 for the first, 0.997 for the second.

Going from RPTG to RLTG, the “one-hybrid fitness for binding parS DNA” value rises from no more than 0.2 to 1.03.

RRTK and QTKN cannot be ordered by “one-hybrid fitness for binding parS DNA” value: no more than 0.2 for the first, no more than 0.2 for the second.
